In PubChem BioAssay AID1159568 (Broad Institute, 2015):
Measured potencies and affinities stand elsewhere. Inconclusive results are not listed. Activity calls are given as the source filed them.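 The calls were made as follows: active = signal loss with an EC50 at or below twice the highest valid dose for that sample; inconclusive = flat curve with 30 to 70% inhibition, or poor fit; inactive = the rest.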

experiment: Dd2 parasite growth inhibition in erythrocytes – SYBR Green, dry powder samples, set 9, dose response (AID 1159568); conditions: P. falciparum Dd2 in erythrocytes, 72 h; series mostly up to 19.5 µM; activity change, negative = inhibition: at the top concentration

Activity change, negative = inhibition, inactive:
COc1ccc(NC(=O)N(C)C[C@H]2Oc3ccc(NC(=O)CCN4CCOCC4)cc3C(=O)N([C@H](C)CO)C[C@@H]2C)cc1 -2.62%
Cc1noc(C)c1S(=O)(=O)N(C)C[C@H]1OCc2cn(nn2)CCCC(=O)N([C@@H](C)CO)C[C@@H]1C -9.44%
COc1ccc(CNC(=O)C[C@H]2CC[C@@H](NC(=O)CN(C)C)[C@H](CO)O2)cc1 -8.93%
COc1cccc(NC(=O)N[C@@H]2CC[C@H](CC(=O)N3CCN(C)CC3)O[C@@H]2CO)c1 3.98%
C[C@H]1CN([C@@H](C)CO)C(=O)CCCn2cc(nn2)CO[C@H]1CN(C)C(=O)Nc1cccc2ccccc12 0.508%
CC(C)[C@@H]1COCc2cnnn2CCC[C@H](C)C(=O)N1 0.842%
O=C(NCc1ccc2c(c1)OCO2)[C@@H]1[C@@H](CO)[C@@H]2Cn3c(cccc3=O)[C@H]1N2Cc1cncnc1 2.33%
COCC(=O)N1C[C@H](C)[C@@H](OC)CN(C)C(=O)c2ccc(NC(=O)Nc3cccc(F)c3)cc2OC[C@@H]1C 4.93% [at 6.8 µM]
